# Results: the supplement of paper PMC11417369
# Over roughly 25,000 sequences, “ln(normalized median fluorescence intensity)” has its median near 6.7; the highest 2% begin near 10. This excerpt belongs to a sample that is enriched for the highest values.
# Test system: PfHDP1 homeodomain (GST-tagged)
# Assay: gcPBM binding intensity (ln(normalized median fluorescence intensity)); higher = stronger DNA binding
# Method in brief: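 For binding intensity, the highest Masliner-normalised natural-log median intensity across replicate spots of either probe orientation was taken. Protein bound to the array was stained with Alexa488 anti-GST antibody and scanned at 488 nm. The protein, GST-tagged P. falciparum DNA-binding domains from E. coli at about 25 μg on average, had been applied for 1 h to an Agilent 4 × 180k array of primer-extended double-stranded 36-bp intergenic genomic probes and negative controls.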
row,Sequence,gcPBM binding intensity (ln)
1,TAAATATATATATATTGTACAAAACAAATGTGAATT [XGTACX_site696],7.1
2,AAAAAAAAAAAAAGCACACACACATATGTGTATATA [CACACA_site8225],6.86
3,ATGCTTTTGTCATGTGCACACACGTATATATTATAT [CACACA_site4163],11
4,AAAAGATAATTATGCACACACACACCCCCACCCAAC [CACACA_site2570],10.5
5,ACATAAAATAAATATACACACATATGTATATATTAT [CACACA_site3041],6.59
6,TAAGGAAAAAATTATAGTACATAATAAATGTATATA [XGTACX_site8328],6.15
7,ATTTGTATATACATATGTACACATGTAGGCTCATAA [XGTACX_site1709],6.92
8,AATTTAATATAATGCACACATAAAAAAAAATTCAAA [CACACA_site2062],10.5
9,CATACTCTACATAGATGTACTCATTTAAAAAAAAAA [XGTACX_site6945],6.12
10,GTTAGGATAGATTAGACATGCACATAAATGCACTTC [TGCATGCA_site561],10.6
11,TATAAATTAAAATGTGTGCACTAAATTGAAATAGAA,10.6
12,GGTATTTTCACATATAGTACACAAAAATAAAATAAA [XGTACX_site2139],6.68
13,TATTAATGCAAATGTTATATGTGCATACATAAATGT [CACACA_negctrl_site790],10.9
14,ATTTTTTTTTTTTTATGTACATATAGGTGCAAATCA [XGTACX_site6748],11.1
15,ATATTTTTATATAATGAACACACATATTATATCATT [CACACA_site8446],6.22
16,TATATATATATATTCACACATAAATATATGCACCCA [CACACA_site4263],11
17,TAATATACTTAATACACACACGAATATTTATAAATA [CACACA_site6675],6.97
18,ATATATATATATATATGTACATACATACATAGAACT [XGTACX_site2214],9.21
19,CATGCTACATCTTATTGTACTTATCTAATGTTAGTA [XGTACX_site1863],6.75
20,TATTGTCTTGTATATGCATGTAGACCAAATATGTAA [TGCATGCA_site9],6.42
21,TTTTTTTTTTATTTTGCACACTTCTAATTTAGTTCT [CACACA_site5828],10.7
22,AAAAAAATAAGGTGCACACAAAAAAAAAAAAAAAAA [CACACA_site812],9.95
23,TAGTTAACAAATAATGCACACAAATGGATAAAATTA [CACACA_site9240],10.6
24,TTTGATGGTACACGTACACACCTTGCAAATATTTTT [CACACA_site4645],7.13
25,ATAATATATGTATGTATGCACTTTTATTATTTTTTT,7.24
